From PubChem BioAssay AID1159580 (chemical genetic matrix, 2015)
Values joined by “and” are separate entries in the source; they are usually repeats but may differ in a detail not shown here. Identical values can stand only once. Screen size: about 5,500 compounds; about 2,000 (36%) were called active. Inconclusive results (about 18%) are left out. Rule as the data show it: active = normalized growth mostly below about 0.91 (no sharp cut-off); inconclusive = no clear call, values can overlap the other calls; inactive = mostly above about 0.92. The list shows a part of the results.

Test: chemical genetic growth profiling, strain panel (AID 1159580);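 also: tested at 20 µM; growth read once vehicle control cultures reached saturation at 30 °C; 1 = growth at the plate median or of vehicle wells; lower values mean less growth of the strain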
Details: growth OD

Measured: normalized growth

O=C1NC(O)=NC1(c1ccccc1)c1ccccc1
inactive: S. cerevisiae deletion strains, locus YJR075W, strain HOC1, active compounds read low 1.01 | S. cerevisiae deletion strains, locus YKL009W, strain mrt4, active compounds read low 1.01 | S. cerevisiae deletion strains, locus YKL068W, active compounds read low 1.02 | S. cerevisiae deletion strains, locus YKL085W, strain MDH1 (second series), active compounds read low 1 | S. cerevisiae deletion strains, locus YKL085W, strain MDH1, active compounds read low 1 | S. cerevisiae deletion strains, locus YKL160W, strain elf1, active compounds read low 1.03 | S. cerevisiae deletion strains, locus YKL190W, strain CNB1, active compounds read low 1.01 | S. cerevisiae deletion strains, locus YKR001C, strain vps1, active compounds read low 1.01 | S. cerevisiae deletion strains, locus YKR026C, strain gcn3, active compounds read low 1.02 | S. cerevisiae deletion strains, locus YKR091W, strain srl3, active compounds read low 1.02 | S. cerevisiae deletion strains, locus YLL001W, strain dnm1, active compounds read low 1.02 | S. cerevisiae deletion strains, locus YLL026W, active compounds read low 1.01 | S. cerevisiae deletion strains, locus YLL041C, strain sdh2, active compounds read low 1.01 | S. cerevisiae deletion strains, locus YLR027C, strain aat2, active compounds read low 1.02 | S. cerevisiae deletion strains, locus YLR039C, strain RIC1, active compounds read low 0.995 | S. cerevisiae deletion strains, locus YLR058C, strain SHM2, active compounds read low 1.01 | S. cerevisiae deletion strains, locus YLR102C, strain apc9, active compounds read low 1.02 | S. cerevisiae deletion strains, locus YLR113W, strain HOG1, active compounds read low 1.01 | S. cerevisiae deletion strains, locus YLR221C, strain rsa3, active compounds read low 1.03 | S. cerevisiae deletion strains, locus YLR258W, strain gsy2, active compounds read low 1.03 | S. cerevisiae deletion strains, locus YLR262C, strain YPT6 (second series), active compounds read low 1.05 | S. cerevisiae deletion strains, locus YLR262C, strain YPT6, active compounds read low 1.03 | S. cerevisiae deletion strains, locus YLR268W, strain sec22, active compounds read low 1.05 | S. cerevisiae deletion strains, locus YLR320W, strain mms22, active compounds read low 1.03 | S. cerevisiae deletion strains, locus YLR330W, strain CHS5, active compounds read low 1.01 | S. cerevisiae deletion strains, locus YLR342W, strain FKS1 (second series), active compounds read low 0.985 | S. cerevisiae deletion strains, locus YLR342W, strain FKS1, active compounds read low 1.02 | S. cerevisiae deletion strains, locus YLR357W, strain rsc2, active compounds read low 1.01 | S. cerevisiae deletion strains, locus YLR370C, strain arc18, active compounds read low 1.01 | S. cerevisiae deletion strains, locus YLR371W, strain rom2, active compounds read low 1.02 | S. cerevisiae deletion strains, locus YLR384C, strain iki3, active compounds read low 1.01 | S. cerevisiae deletion strains, locus YLR418C, strain cdc73, active compounds read low 1 | S. cerevisiae deletion strains, locus YML016C, strain PPZ1, active compounds read low 1.01 | S. cerevisiae deletion strains, locus YML032C, strain rad52, active compounds read low 1.03 | S. cerevisiae deletion strains, locus YML120C, strain ndi1, active compounds read low 1.02 | S. cerevisiae deletion strains, locus YML124C, strain tub3, active compounds read low 1.01 | S. cerevisiae deletion strains, locus YMR058W, strain fet3, active compounds read low 1.01 | S. cerevisiae deletion strains, locus YMR078C, strain ctf18, active compounds read low 1.02 | S. cerevisiae deletion strains, locus YMR125W, strain sto1, active compounds read low 1.02 | S. cerevisiae deletion strains, locus YMR129W, active compounds read low 1.02 | S. cerevisiae deletion strains, locus YMR205C, strain PFK2, active compounds read low 1.04 | S. cerevisiae deletion strains, locus YMR223W, strain ubp8, active compounds read low 0.991 | S. cerevisiae deletion strains, locus YMR231W, strain pep5, active compounds read low 1.02 | S. cerevisiae deletion strains, locus YMR263W, strain SAP30, active compounds read low 1.01 | S. cerevisiae deletion strains, locus YMR307W, strain GAS1, active compounds read low 0.906 | S. cerevisiae deletion strains, locus YNL067W, strain RPL9B, active compounds read low 1.01 | S. cerevisiae deletion strains, locus YNL071W, strain lat1, active compounds read low 1.02 | S. cerevisiae deletion strains, locus YNL128W, strain TEP1, active compounds read low 1.01 | S. cerevisiae deletion strains, locus YNL153C, strain GIM3, active compounds read low 1.01 and 0.985 | S. cerevisiae deletion strains, locus YNL175C, strain NOP13, active compounds read low 0.974 | S. cerevisiae deletion strains, locus YNL183C, strain NPR1, active compounds read low 0.954 | S. cerevisiae deletion strains, locus YNL197C, strain WHI3, active compounds read low 0.983 | S. cerevisiae deletion strains, locus YNL209W, strain ssb2, active compounds read low 1.02 | S. cerevisiae deletion strains, locus YNL224C, strain SQS1, active compounds read low 0.984 | S. cerevisiae deletion strains, locus YNL233W, strain BNI4, active compounds read low 1.01 | S. cerevisiae deletion strains, locus YNL248C, strain rpa49, active compounds read low 1.01 | S. cerevisiae deletion strains, locus YNL250W, strain rad50, active compounds read low 1.02 | S. cerevisiae deletion strains, locus YNL271C, strain bni1, active compounds read low 1.02 | S. cerevisiae deletion strains, locus YNL298W, strain CLA4, active compounds read low 1.01 | S. cerevisiae deletion strains, locus YNL307C, strain MCK1, active compounds read low 1.02 | S. cerevisiae deletion strains, locus YNL322C, strain KRE1 (second series), active compounds read low 1.01 | S. cerevisiae deletion strains, locus YNL322C, strain KRE1, active compounds read low 1.01 and 0.973 | S. cerevisiae deletion strains, locus YNR049C, strain mso1, active compounds read low 1.01 | S. cerevisiae deletion strains, locus YNR052C, strain pop2, active compounds read low 1.01 | S. cerevisiae deletion strains, locus YOL006C, strain TOP1, active compounds read low 1.01 | S. cerevisiae deletion strains, locus YOL012C, strain htz1 1.06 | S. cerevisiae deletion strains, locus YOL147C, strain pex11, active compounds read low 1.01 | S. cerevisiae deletion strains, locus YOR001W, strain rrp6, active compounds read low 1 | S. cerevisiae deletion strains, locus YOR061W, strain CKA2, active compounds read low 1 | S. cerevisiae deletion strains, locus YOR069W, strain VPS5, active compounds read low 1.01 | S. cerevisiae deletion strains, locus YOR070C, strain gyp1, active compounds read low 1.01 | S. cerevisiae deletion strains, locus YOR080W, strain dia2, active compounds read low 1.01 | S. cerevisiae deletion strains, locus YOR083W, strain WHI5 (second series), active compounds read low 0.98 | S. cerevisiae deletion strains, locus YOR083W, strain WHI5, active compounds read low 1.03 | S. cerevisiae deletion strains, locus YOR106W, strain vam3, active compounds read low 1.02 | S. cerevisiae deletion strains, locus YOR136W, strain idh2, active compounds read low 1.01 | S. cerevisiae deletion strains, locus YOR144C, strain elg1, active compounds read low 1.01 | S. cerevisiae deletion strains, locus YOR184W, strain ser1, active compounds read low 1.02 | S. cerevisiae deletion strains, locus YOR231W, strain MKK1, active compounds read low 0.985 | S. cerevisiae deletion strains, locus YOR265W, strain rbl2, active compounds read low 1.01 | S. cerevisiae deletion strains, locus YOR270C, strain vph1, active compounds read low 1.03 | S. cerevisiae deletion strains, locus YOR290C, strain snf2, active compounds read low 1.03 | S. cerevisiae deletion strains, locus YOR316C, strain cot1, active compounds read low 1.02 | S. cerevisiae deletion strains, locus YPL051W, strain arl3, active compounds read low 1 | S. cerevisiae deletion strains, locus YPL055C, strain LGE1, active compounds read low 1.01 and 0.95 | S. cerevisiae deletion strains, locus YPL078C, strain atp4, active compounds read low 1.01 | S. cerevisiae deletion strains, locus YPL106C, strain sse1, active compounds read low 1.03 | S. cerevisiae deletion strains, locus YPL240C, strain hsp82, active compounds read low 1.02 | S. cerevisiae deletion strains, locus YPL241C, strain CIN2, active compounds read low 1 | S. cerevisiae deletion strains, locus YPL256C, strain CLN2, active compounds read low 0.982 | S. cerevisiae deletion strains, locus YPR119W, strain clb2, active compounds read low 1.02 | S. cerevisiae deletion strains, locus YPR141C, strain kar3, active compounds read low 1.01 | S. cerevisiae deletion strains, locus YPR163C, strain tif3, active compounds read low 1.02 | S. cerevisiae deletion strains, locus YPR167C, strain met16, active compounds read low 1.02 | S. cerevisiae deletion strains, strain wtn01, active compounds read low 1.03 | S. cerevisiae strains, strain wild type, active compounds read low 1.01
